Here are results for 40 compounds from PubChem BioAssay.

Molecules are shown by their SMILES. Unmarked numbers belong to inactive results. The source made the active and inactive calls.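 How the source made its calls: active means growth inhibition above 50% at the single 2 µM test dose, taken to imply half-maximal potency below 2 µM; inactive means the rest.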

This assay in a line: antimalarial activity against Dd2 strain (AID 2302).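 Further: 0% = DMSO untreated growth and 100% = chloroquine plus artemisinin killed control.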 The following applies: P. falciparum Dd2 in RBCs, LDH growth readout, 72 h; at 2 µM; hits give high values.
For the compound `COc1cc(OC)cc(C(=O)Nc2ccc(Nc3nc(C)cc(N(C)C)n3)cc2)c1`, the growth inhibition was 90% (active).
Then `Cc1ccc(C=C2SC(=Nc3ccccc3)NC2=O)c(C)c1`, with 90% (active); and `CC(C)(C)c1nn(-c2ccccc2)c2[nH]c(=O)c(CNCc3ccc4c(c3)OCO4)cc12`, with 32%; and `Cc1[nH]nc2cc(Nc3nccc(Nc4ccc(Oc5ccccc5)cc4)n3)ccc12`, with 98% (active).
In the case of `Cc1cc(Nc2ccc(OCc3ccccc3Cl)cc2)c2cc(Cl)ccc2n1` it was 58% (active).
Then `O=C(NCCc1cccc(F)c1)c1cc(Br)cc(N2CCN(c3ccncc3)CC2)c1`, with 86% (active).
With `COC(=O)/C=C/c1ccc(CCC(C)NCC(O)c2cccc(Cl)c2)cc1` (stereo not given), the growth inhibition was 77% (active).
As for `O=[N+]([O-])c1ccc(C(O)CNCCc2ccccc2)cc1OCc1ccccc1` (stereo not given), the growth inhibition was 67% (active).
As to `Cc1sc2nc(CSc3ccccc3)nc(N3CCN(CC(=O)NC4CC4)CC3)c2c1C`, the growth inhibition was 95% (active).
As for `O=C(c1ccc(F)c2ccccc12)N1CCc2cc3nccc(N4CCN5CCC[C@H]5C4)c3cc21`, the growth inhibition was 54% (active).
Then `Cc1[nH]c2ccccc2c1C(=O)C(C)Sc1n[nH]c(-c2ccccc2Br)n1` (stereo not given), with 100% (active).
Consider `CN(C)CCCOc1cc(NC(=O)Nc2ccc(-c3ccncc3)c3ccccc23)ccc1I`, for which the growth inhibition was 97% (active).
In the case of `CC[C@H](C)CNC(=O)c1cncc(-c2ccc(CNCC3CNCCCO3)cc2)c1` (stereo not given in full) it was -2%.
In the case of `Cc1cnc(C(=O)Nc2cccc(-c3cccc(-c4nc5ccc(F)cc5[nH]4)c3)c2)cn1` it was 24%; in that of `O=C(NCc1cc2c(cc1Cl)OCO2)c1ccc(CNC2CCN(Cc3ccccc3)CC2)cc1`, 47%.
`CCN1CCN(Cc2c(O)ccc3c(=O)c(Oc4cc(C)cc(C)c4)c(C(F)(F)F)oc23)CC1`: the growth inhibition is 90% (active).
Then `O=S(=O)(c1ccc(OCc2ccc(Cl)cc2)cc1)c1cc2c(cc1OCc1ccccc1)CCN(CC1CC1)CC2`, with -2%; and `CC(C)CC(=O)Nc1cc(=O)[nH]c2nc(-c3ccccc3)nn12`, with 85% (active); and `COc1ccc(-c2ccc(NC(=O)c3ccc(F)cc3)cc2)cc1CN1CCCN(C)CC1`, with 35%.
With `CC(C)(C)c1ccc(CNC(=O)c2ccc(-c3nc4ccc(C(C)(C)C)cc4[nH]3)cc2)cc1`, the growth inhibition was 49%.
Then `COc1ccccc1C1CCN(C2CCC(NC(=O)/C=C/c3cccc(C(F)(F)F)c3)CC2)CC1` (stereo not given), with 34%; and `COC(=O)c1ccc(-c2ccc(C(=O)NCC3CCN(c4nc(N)c5cc(OC)c(OC)cc5n4)CC3)cc2)cc1`, with 100% (active); and `COc1nc2c(CCN3CC[C@H](NCc4ccc5c(c4)NC(=O)CO5)[C@H](O)C3)c(Cl)cnc2cc1F`, with 22%.
As to `CCCCCC1c2[nH]c3ccccc3c2CCN1C(=O)OCc1ccccc1` (stereo not given), the growth inhibition was 68% (active).
Consider `CCC[C@@H]([C@@H](CC1CCCCC1)C(=O)N[C@H](C(=O)Nc1nccs1)C(C)(C)SCCNC(=O)OCc1ccccn1)N(O)C=O`, for which the growth inhibition was 96% (active).
For the compound `N=c1c(C(=O)NCc2ccccc2)cc2c(=O)n3ccccc3nc2n1CCc1ccccc1`, the growth inhibition is 25%.
Regarding `CN(CCCCCN1CCC(NC(=O)Nc2ccc(Oc3ccccc3)cc2)C1)C(=O)/C=C/c1ccc(Cl)c(Cl)c1` (stereo not given), the growth inhibition was 14%.
With `Cc1noc(C)c1-c1cccc(CNCc2ccc(-c3ccc(-c4nc5c(C)cccc5[nH]4)cc3)cc2)c1`, the growth inhibition is 95% (active).
On to `CCN(CC)CCN(Cc1ccc(-c2ccc(C(F)(F)F)cc2)cc1)C(=O)Cn1cc(CCCc2cccc(F)c2F)c(=O)c2ccccc21`, for which the growth inhibition was 20%.
Turning to `COC(=O)c1c(NC(=O)c2cccc(C(F)(F)F)c2)sc2c1CCN(Cc1ccccc1)C2`, the growth inhibition was 61% (active).
Then `O=C(Nc1cccc(-c2ccc(-c3nc4ccc(C(F)(F)F)cc4[nH]3)s2)c1)c1ccncc1`, with 46%; and `CN(C)CCCOc1ccc(CCNCc2cccc(Oc3ccc(Cl)cc3)c2)cc1`, with 26%; and `COc1cc2ccccc2cc1CNCCCCCCNCc1cc2ccccc2cc1OC`, with 24%.
In the case of `COc1ccc(C(=O)CCC(=O)N(Cc2ccc(-c3ccc(CNCCc4ccc(S(C)(=O)=O)cc4)cn3)cc2)Cc2ccc3c(c2)OCO3)cc1F`, the growth inhibition is 41%.
Turning to `CCN1CCCC1CN(Cc1ccc(-c2ccc(C(F)(F)F)cc2)cc1)C(=O)Cn1c(CCc2cccc(F)c2F)nc(=O)c2ccccc21` (stereo not given), the growth inhibition is 51% (active).
In the case of `O=C(NCCCCCN1CCC(c2c[nH]c3ccccc23)CC1)c1ccc(Cl)c(Cl)c1` it was 10%; in that of `CCCCCCCn1c(=N)n(CC(O)c2ccc(Cl)c(Cl)c2)c2ccccc21` (stereo not given), 100% (active).
Then `O=C(Nc1cccc(C(F)(F)F)c1)c1cccc2[nH]c(C(F)(F)F)nc12`, with 98% (active); and `Cc1cccc2[nH]c(-c3ccc(-c4ccc(NC(=O)c5cncn5C)cc4)s3)nc12`, with 30%; and `Nc1c(Cl)cc(C(O)CNCCCCCOCCc2ccc3ccccc3n2)cc1Cl` (stereo not given), with 97% (active).
